Hits are enriched below; roughly 7% of the tested compounds scored in any of these assays.
proKLK7 act = proKLK7 (human) activation, primary screen; purified proKLK7, EDANS-DABCYL substrate fluorescence; 100% is mature enzyme control, 0% vehicle; activation, % at 7 µM; 0.9% of 370,000 active; AID 652039;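 active = activation above the mean of all tested compounds plus 3 SD, computed per campaign excluding outliers beyond control limits, cut at about 13% in these data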
NR3A LBD binder = modulators (binders) of human NR3A ligand-binding domain; NR3A LBD differential scanning fluorimetry, Tm shift; 0% = protein alone, 100% = glycine-bound protein; Tm shift relative to glycine control, % at 25 µM; 2.5% of 340,000 active;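 active = melting temperature shift of at least 10% of the positive control shift, at one fixed dose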
rCAG binder = r(CAG) repeat RNA binding; TO-PRO-1 dye displacement fluorescence; inhibition, % at 3 µM; 1.3% of 370,000 active; AID 651821;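 active = inhibition above the plate cutoff, the mean of all test compounds on that plate plus 3 SD, cut at about 35% in these data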;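 note: 0% = DMSO alone and 100% = 100 µM mitoxantrone as full dye displacement; higher means more dye released from RNA so lower well fluorescence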
AHR act = human AHR activation; AHR-responsive luciferase reporter cells, luminescence; P35869; 2.5% of 320,000 active; activation, % at 5 µM; in the data active = activation above about 47%;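 note: 0% = vehicle wells and 100% = reference agonist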
ADAM17 inh = inhibits human ADAM17; 0.83% of 370,000 active; P78536; inhibition, % at 6.95 µM; recombinant ADAM17, EDANS/DABCYL FRET peptide cleavage;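 active = inhibition above the mean of compounds lying between control limits plus 3 SD, set per campaign, cut at about 8.5% in these data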;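 note: 0% = DMSO-only wells as the low control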
Target sequence (P78536 215-824 limits assumed): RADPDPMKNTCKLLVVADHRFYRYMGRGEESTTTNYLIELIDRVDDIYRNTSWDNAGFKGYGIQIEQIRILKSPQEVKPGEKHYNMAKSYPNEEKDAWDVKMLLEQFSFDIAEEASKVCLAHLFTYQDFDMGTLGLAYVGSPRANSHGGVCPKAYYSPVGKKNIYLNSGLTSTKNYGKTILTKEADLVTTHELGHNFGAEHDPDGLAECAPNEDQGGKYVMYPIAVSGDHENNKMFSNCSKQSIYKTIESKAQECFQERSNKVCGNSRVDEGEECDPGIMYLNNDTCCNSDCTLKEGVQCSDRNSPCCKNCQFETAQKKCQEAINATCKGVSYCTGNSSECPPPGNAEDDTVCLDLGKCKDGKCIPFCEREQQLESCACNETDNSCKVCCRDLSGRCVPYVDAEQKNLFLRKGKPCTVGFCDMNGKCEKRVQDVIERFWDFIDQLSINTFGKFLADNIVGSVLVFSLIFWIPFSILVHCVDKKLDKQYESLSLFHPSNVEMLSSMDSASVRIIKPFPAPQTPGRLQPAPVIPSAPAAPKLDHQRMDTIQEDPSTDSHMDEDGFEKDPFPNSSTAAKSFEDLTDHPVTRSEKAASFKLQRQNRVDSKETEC
ADAM10 inh = inhibitors of human ADAM10; AID 720582; inhibition, % at 7 µM; recombinant ADAM10, EDANS/DABCYL FRET peptide cleavage, 3 h; O14672; 0.62% of 370,000 active;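 active = inhibition above a per-campaign cutoff equal to the mean of compounds falling between control-based bounds plus 3 SD, cut at about 20% in these data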;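 note: 0% = DMSO wells while the 100% control is not disclosed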
Numbers without * were called inactive; i = inactive; / = no result given.

SMILES	proKLK7 act	NR3A LBD binder	rCAG binder	AHR act	ADAM17 inh	ADAM10 inh
Cc1cc(NC(=O)CSc2nc(-c3ccccc3)c(C#N)c(=O)[nH]2)no1	0.5	-0.2	16.0	-1.8	-2.6	-37.9
Cc1cccc(NC(=O)OC2CC3CC2[C@H]2CCCCN2C3)c1 (stereo not given in full)	-0.7	/	5.8	/	-6.5	-5.6
CN(C)Cc1c(C(=O)N/N=C/c2ccc(OCc3c(F)cccc3Cl)cc2)nnn1-c1nonc1N	-0.1	-1.6	0.9	1.2	-4.2	-3.9
CCCOP(=O)(OCCC)c1c([N+](=O)[O-])cc(C(F)(F)F)cc1[N+](=O)[O-]	0.7	11.0*	-7.0	1.2	-3.5	7.5
CCOC(=O)Cn1nc(-c2ccc(Cl)cc2)cc1N	-0.5	1.1	3.1	6.1	4.3	2.9
COC(=O)C1=C(C)N(Cc2ccc(C(F)(F)F)cc2)C(=NCc2ccccc2C(F)(F)F)NC1c1ccc(Cl)cc1 (stereo not given)	0.0	/	4.7	/	-5.5	-0.8
Clc1cccc(CSc2nnc(-c3c[nH]c4ccccc34)o2)c1	0.6	15.7*	12.0	52.1*	4.2	21.2*
Cc1nc(-c2ccncc2)sc1C(=O)Nc1ccc(Cl)cc1	-0.2	-3.7	-4.0	64.5*	0.5	4.5
Cc1nn(Cc2ccccc2)c(Cl)c1/C=N/NC(=O)CNc1cccc(C(F)(F)F)c1	0.1	27.1*	3.0	32.7	2.7	4.3
COc1cccc(CN(CC2CCCO2)S(=O)(=O)c2ccc(-n3cnnn3)c(OC)c2)c1 (stereo not given)	0.6	10.1*	-0.8	0.5	-3.7	9.0
O=C(CSc1nc2ccccc2c(=O)n1-c1ccccc1)c1c[nH]c2ccccc12	0.1	18.2*	10.8	-8.9	-1.7	-1.7
O=[N+]([O-])c1ccc(/C=N/Nc2nc(N3CCCCCC3)nc(N3CCCCCC3)n2)o1	0.5	-7.4	10.4	2.4	-4.4	-4.5
CSc1nc2ccc3nc(NC(=O)c4cccs4)sc3c2s1	-1.0	28.4*	-0.4	13.0	-8.2	-27.6
COc1cccc(-c2cc(=O)[nH][nH]2)c1	0.3	-1.9	0.8	2.5	-7.3	-10.2
CC(C)C[C@H]1COc2cc(N3CCSCC3)ccc2S(=O)(=O)N1C	-0.2	/	-0.3	/	-1.8	0.4
CCCCNc1nc(N)nc(-c2cc(Cl)ccc2O)n1	1.2	18.2*	8.3	25.6	-18.3	-72.0
CCc1cc2c(nc1CC)CCCN2S(=O)(=O)c1ccccc1	-0.8	/	-0.8	/	-1.6	-5.9
CC(C)[C@@H]1NC(=O)[C@H]2C[C@@]3(c4ccccc4)c4ccccc4N[C@H]3N2C1=O	-0.6	/	8.8	/	-2.0	-11.1
Cc1cc(=O)n2nc(N3CCC(C(=O)NCC(C)c4ccccc4)CC3)sc2n1 (stereo not given)	0.3	10.5*	2.5	-0.5	-1.4	-1.4
COC(=O)c1cc2ccsc2n1Cc1ccccc1F	-0.3	17.4*	-2.3	0.8	0.2	-5.1
CN1CCCCC(NC(=O)COCc2ccccc2)C1=O (stereo not given)	0.7	/	1.5	/	1.9	4.8
COc1ccc(OC)c(NC(=O)c2ccc(-c3cccs3)cc2)c1	-11.7	-29.9	9.9	75.8*	-0.3	-2.2
O=C(CCn1c(=O)c2cccn2c2cccnc21)NCc1cccc(Cl)c1	0.1	10.5*	2.9	-0.1	-5.2	8.5
COc1ccc(Cn2c(O)c(C=Nc3ccc(OC)cc3)c3ccccc3c2=O)cc1	0.3	-1.8	1.8	5.9	4.2	-14.7
Oc1ccc(-c2cn3c(n2)SCC3)cc1	0.0	36.7*	0.4	65.3*	-3.6	9.6
SMILES	proKLK7 act	NR3A LBD binder	rCAG binder	AHR act	ADAM17 inh	ADAM10 inh
O=C(Nc1nnc(C2CC2)s1)c1n[nH]c(=O)c2ccccc12	0.8	-1.3	5.8	65.2*	-3.2	-7.9
O=C1Nc2cc(C(F)(F)F)ccc2N2CCCCC12 (stereo not given)	0.8	-0.5	-0.5	73.8*	-3.6	-16.4
C(=C/c1nccc2c1[nH]c1ccccc12)/c1ccc2c(c1)OCO2	-10.9	13.5*	7.5	/	-41.7	-79.5
CNC(=S)Nc1cc2oc3ccccc3c2cc1OC	-0.5	18.4*	5.5	/	-5.7	-7.1
CCOc1ccc(C(F)(F)F)cc1NC(=O)COc1ccc(C(F)(F)F)cc1[N+](=O)[O-]	-0.6	0.7	2.2	16.4	-2.6	-3.1
COc1ccc(C)cc1NC(=O)C(OC(=O)c1cc(C)oc1C)c1ccccc1 (stereo not given)	0.1	-0.4	0.4	73.5*	1.9	3.2
CCCCn1c(=O)cc(C)n(-c2ccccc2)c1=O	0.1	0.2	-1.2	-3.2	5.2	-0.7
COc1ccc(-c2cc3cc(-c4cc(OC)c(OC)c(OC)c4)ccc3o2)cc1	-0.3	-1.4	11.1	-2.0	3.1	-8.3
COc1ccc(CNS(=O)(=O)CC2NCCc3ccccc32)cc1 (stereo not given)	-0.4	/	-0.8	/	1.0	9.1
Cc1ccc(NC(=O)Nc2ccc(Cl)c(Cl)c2)nc1	-0.1	11.6*	-3.2	11.9	-5.6	-7.5
NS(=O)(=O)c1ccc(N=Nc2c(-c3ccccc3)[nH]n(-c3nc(-c4ccccc4)cs3)c2=O)cc1	-0.5	26.2*	2.9	-3.2	0.4	3.9
O=C(c1cccc(C(F)(F)F)c1)C1CCCN(C(=O)CN2CCOC2=O)C1 (stereo not given)	0.0	11.1*	-8.5	0.3	-5.9	-10.4
O=c1ccc2ccc(O[C@@H]3O[C@H](CO[C@@H]4OC[C@](O)(CO)[C@H]4O)[C@@H](O)[C@H](O)[C@H]3O)cc2o1	-0.8	1.3	11.1	-0.7	-7.2	-20.3
COc1ccc(Nc2nc(N)nc(C(F)(F)F)n2)c(OC)c1	0.1	-0.6	-1.1	76.0*	-2.2	3.7
Cc1ccc(N2C(=O)C3C(C2=O)N2C(c4cccs4)C4C(=O)N(c5ccc(C)cc5)C(=O)C4N2C3c2cccs2)cc1 (stereo not given)	-1.6	4.1	25.6	-1.2	13.0*	12.1
COc1ccc2nc(NC(=O)c3ccccc3C(=O)O)sc2c1	-0.7	-1.1	1.8	15.2	-0.1	-3.2
COCCNC(=O)C1CCCN(C(=O)c2oc3ccccc3c2C)CC1 (stereo not given)	3.2	/	0.5	/	-1.8	-1.6
CCOC(=O)CC[C@H]1CC[C@]2(CCCN(S(=O)(=O)C3CCCCC3)C2)O1	-0.1	/	-1.0	/	0.6	1.7
COc1ccc(CNC(=O)CN2CCC(NC(=O)c3cccc(OC)c3)CC2)cc1	0.3	1.4	1.0	/	1.5	-6.5
COc1ccc(C)cc1NC(=O)C(OC(=O)c1cnc(C)cn1)c1ccccc1 (stereo not given)	0.3	3.9	0.0	60.3*	-0.3	0.4
COc1ccc(Nc2cc(Nc3ccc(OC)cc3)ncn2)cc1	0.5	16.1*	-1.0	4.2	-1.9	-3.0
COc1ccccc1C(=O)Nc1ccc2oc(-c3ccc(F)cc3)nc2c1	0.3	13.9*	0.9	34.6	0.7	-9.4
COc1ccccc1-c1ccc(SCC(=O)NCCc2ccccc2)nn1	-0.2	-1.2	-6.0	57.6*	-4.9	-0.3
Nc1nn2cc(-c3ccc(Br)cc3)nc2c2ccccc12	-16.4	27.4*	28.2	65.5*	-386.4	i
